# Not all results are given here.
# CYP2C9 activ = human CYP2C9 activators, primary screen, biochemical, luminescence; activation factor at 5 µM; 96,000 compounds, 1.4% hits; recombinant CYP2C9, luciferin-H conversion; stronger effect = higher value; factor 1 = untreated enzyme, 0 = blocked; Cytochrome P450 2C9 (Homo sapiens), P11712;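 active = activation factor of 2 or more for CYP2C9 at a 5 µM dose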;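 note: 0 = sulfaphenazole-blocked wells and 1 = vehicle-only wells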
# CYP2C19 act = human CYP2C19 activators, primary screen, biochemical, luminescence; recombinant CYP2C19, luciferin-H EGE luminescence; stronger effect = higher value; 0 = fully inhibited enzyme, 1 = untreated enzyme; activation factor at 5 µM; 96,000 tested, under 10 active; Cytochrome P450 2C19 (Homo sapiens), P33261;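 active = activation factor of at least 2 at 5 µM in the primary screen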;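 note: 0 = wells with 2.5 mM tranylcypromine and 1 = vehicle-only wells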
# CYP2C19 inhib = blockers of cytochrome P450 2C19 activity – biochemical, luminescence, ADME assay, primary screen | P33261 | CYP2C19 Supersomes, luciferin-H EGE luminescence, 30 min | inhibition, % at 5 µM | 96,000 compounds, 21% hits;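 active = CYP2C19 inhibition above a set limit at 5 µM in the primary screen, cut at about 50% in these data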;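 note: plate controls were negative control wells for no effect and 2.5 mM tranylcypromine positive control for full effect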
# PLAP activator = PLAP enzyme activators, biochemical, luminescence, HTS; Alkaline phosphatase, placental type (Homo sapiens), P05187; purified PLAP enzyme, luminescent substrate read-out; stronger effect = higher value; activation fold at 20 µM; 96,000 compounds, 1.2% hits; in the data active = activation fold above about 2
# Target sequence (P05187 whole entry, looked up): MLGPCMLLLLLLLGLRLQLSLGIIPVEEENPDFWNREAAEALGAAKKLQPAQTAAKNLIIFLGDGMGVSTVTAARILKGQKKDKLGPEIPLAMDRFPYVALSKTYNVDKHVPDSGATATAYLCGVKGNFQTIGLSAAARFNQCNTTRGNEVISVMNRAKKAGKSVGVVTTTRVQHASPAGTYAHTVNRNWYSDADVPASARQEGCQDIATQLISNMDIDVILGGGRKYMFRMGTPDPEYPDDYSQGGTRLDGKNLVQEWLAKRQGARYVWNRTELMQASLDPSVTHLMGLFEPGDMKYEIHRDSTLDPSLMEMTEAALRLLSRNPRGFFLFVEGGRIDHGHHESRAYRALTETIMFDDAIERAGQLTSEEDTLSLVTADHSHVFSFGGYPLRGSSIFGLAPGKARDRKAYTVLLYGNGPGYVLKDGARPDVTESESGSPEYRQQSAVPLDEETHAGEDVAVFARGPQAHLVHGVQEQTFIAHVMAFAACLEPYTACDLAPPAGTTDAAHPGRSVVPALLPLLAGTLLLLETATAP
# CYP2C9 inhib = blockers of cytochrome P450 2C9 activity – biochemical, luminescence, ADME assay, primary screen. P11712. CYP2C9 Supersomes, luciferin-H conversion. inhibition, % at 5 µM. 96,000 compounds, 20% hits;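 active = blocking of liver enzyme CYP2C9 beyond about 50% at 5 µM, limit read from the data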
# An asterisk follows results filed as active.
SMILES,CYP2C9 activ,CYP2C19 act,CYP2C19 inhib,PLAP activator,CYP2C9 inhib
COc1ccccc1N1CCN(Cc2c(F)cccc2F)CC1,0.8,0.4,58.2*,1,23.2
Cc1ccccc1C1=NCC(=O)N(CC(=O)NCc2ccco2)c2sc3c(c21)CCCC3,0.2,0.3,65.8*,1.5,84.0*
CN(C)P1(N(C)C)=NC(C(F)(F)F)=NC(C(F)(F)F)=N1,1.2,0.9,14.6,1.4,-20.0
CCOC(=O)c1c(C)n(Cc2ccccc2)c2ccc(OCC(O)Cn3nc(C)nc3C)cc12 (centres undefined),0.4,0.5,53.8*,1.6,62.3*
CC(C)Cn1cc(C(=O)N2CCC3(CC2)OCCO3)c2c3ccccc3n(C)c2c1=O,0.8,1,3.3,1.5,18.7
Cn1cccc1CNCCc1ccccc1F,1,0.7,34.2,0.9,-1.2
CCOC(=O)/C(CCCN(CC)CC)=N\O,1,1,-4.2,0.7,-0.7
CCN1CCN(CC(=O)c2c(C)n(Cc3ccccc3)c3ccc(OC)cc23)CC1,1,0.8,22.4,1.8,-2.4
O=C1C2CCCN2C(c2cccc(Cl)c2)N1c1ccccn1 (centres undefined),1,0.9,13.3,1.1,4.6
CC(Cc1ccccc1)[n+]1cc(/N=C(\[O-])Nc2ccccc2)on1 (centres undefined),0.3,0.7,31.0,0.8,72.1*
CCC(=NCc1ccc2c(c1)OCO2)c1c(O)n(C)c(=O)n(C)c1=O,0.4,0.7,29.2,1.3,61.6*
Cc1cccc(-c2nc3ccccc3c(=O)n2-n2cccc2)c1,0.5,0.5,45.3,1.1,47.8
Cc1cc2c(s1)NC(=O)CN=C2c1cccs1,0.6,0.5,50.5*,1.1,41.2
c1cncc(C2CC(c3cccs3)n3ncnc3N2)c1 (centres undefined),1,0.9,12.2,1,-2.4
Cc1nn(C)c(C)c1P(=S)(c1c(C)nn(C)c1C)N(C)C,1,0.9,6.4,0.8,2.2
CCC(=O)OC1(c2cccc(C)c2)CC(C)N(C)CC1C (centres undefined),1,1,-1.1,1,0.2
C=C1C(O)(c2ccccc2)C2CC[N+]1(C)CC2 (centres undefined),1,0.9,5.5,1.2,0.9
CCCC(=O)C1C(=O)NC(=O)NC1=O,0.9,1,4.2,1,6.1
COc1ccccc1N1CCN(Cc2ccccc2F)CC1,0.8,0.7,30.5,1.3,23.0
CCC(=NCCOc1ccc(Cl)cc1)c1c(O)n(C)c(=O)n(C)c1=O,0.8,0.8,15.0,1.3,17.8
CC(=NCc1ccc2c(c1)OCO2)c1c(O)n(C)c(=O)n(C)c1=O,0.8,0.9,6.6,0.7,23.2
CCOP(=O)(OCC)C(NC(=O)c1ccccc1Cl)=C(Cl)Cl,1.1,0.9,14.5,0.9,-5.1
CCC(=Nc1ccc(OC)cc1OC)c1c(O)n(C)c(=O)n(C)c1=O,0.9,0.9,9.8,1.6,9.8
CCN(CC)C(=O)c1ccc(NC(=O)c2cccc(F)c2)cc1,1.2,1,3.7,0.8,-20.4
CCC(=NCc1cc(OC)cc(OC)c1)c1c(O)n(C)c(=O)n(C)c1=O,0.2,0.7,29.1,1.2,81.0*
SMILES,CYP2C9 activ,CYP2C19 act,CYP2C19 inhib,PLAP activator,CYP2C9 inhib
CCOP(=O)(C(NC(=O)c1ccccc1Cl)=C(Cl)Cl)c1ccccc1 (centres undefined),0.4,0.2,77.4*,1.3,57.0*
CCC(C)C1N=C(c2ccccc2)c2cc(Cl)ccc2N(CC(=O)NCc2ccco2)C1=O (centres undefined),1,1.1,-8.6,1.2,-3.0
CCN1C(=O)c2ccccc2Sc2ccc(C(=O)N3CCC4(CC3)OCCO4)cc21,0.2,0.9,6.3,1.1,82.6*
COc1ccccc1N1CCN(Cc2cccc(OC)c2O)CC1,1,0.5,51.5*,1.5,2.7
CCC(=NCCc1c[nH]c2ccccc12)c1c(O)n(C)c(=O)n(C)c1=O,0.5,0.4,59.3*,1.7,50.2*
Fc1ccccc1CCNCc1cccc(Cl)c1Cl,0.7,0.1,86.0*,1.1,29.2
O=C1NC(=O)C2(C(=O)N1)C(c1ccc(F)cc1)NC(=S)NC2c1ccc(F)cc1 (centres undefined),1.1,1.1,-8.4,0.9,-11.6

# Bioassay records (PubChem BioAssay)
